Assays:
Experiment in all cases: log2 ratio of Biotin-Ahx-Ub-VS probe labelling (fragment/DMSO); higher = less target engagement (more negative = stronger competition), active = hit call of the paper (q ≤ 0.05, log2 ratio ≤ -1)
Settings in all cases: compound concentration: 200 uM; treatment time: 3 h
OTUD6B = target: T1, OTUD6B (UniProt Q8N6M0)
T1 sequence (whole entry): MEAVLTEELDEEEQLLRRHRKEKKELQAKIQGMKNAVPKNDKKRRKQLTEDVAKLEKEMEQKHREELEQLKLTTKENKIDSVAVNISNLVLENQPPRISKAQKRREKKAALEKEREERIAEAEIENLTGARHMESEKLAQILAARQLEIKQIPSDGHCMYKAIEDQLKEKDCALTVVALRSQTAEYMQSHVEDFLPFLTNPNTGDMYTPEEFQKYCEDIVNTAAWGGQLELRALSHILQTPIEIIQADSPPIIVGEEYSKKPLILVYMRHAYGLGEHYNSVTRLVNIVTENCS
Summary of the method: (§1)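 Global-median-normalised Spectronaut label-free quantities were compared by unpaired t-test, and values are average log2 ratios of fragment over vehicle. Only proteins with ≥2 unique peptides were used. HEK293T lysate (495 µg per sample) was treated in triplicate with fragment at 200 µM or vehicle for 3 h and then with Biotin-Ahx-Ub-VS at 0.5 µM final for 1 h. Labelled DUBs were then NeutrAvidin-enriched, digested with LysC and trypsin, and run by diaPASEF LC-MS/MS.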

OTUD7B = target: T2, OTUD7B (UniProt Q6GQQ9)
T2 sequence (whole entry): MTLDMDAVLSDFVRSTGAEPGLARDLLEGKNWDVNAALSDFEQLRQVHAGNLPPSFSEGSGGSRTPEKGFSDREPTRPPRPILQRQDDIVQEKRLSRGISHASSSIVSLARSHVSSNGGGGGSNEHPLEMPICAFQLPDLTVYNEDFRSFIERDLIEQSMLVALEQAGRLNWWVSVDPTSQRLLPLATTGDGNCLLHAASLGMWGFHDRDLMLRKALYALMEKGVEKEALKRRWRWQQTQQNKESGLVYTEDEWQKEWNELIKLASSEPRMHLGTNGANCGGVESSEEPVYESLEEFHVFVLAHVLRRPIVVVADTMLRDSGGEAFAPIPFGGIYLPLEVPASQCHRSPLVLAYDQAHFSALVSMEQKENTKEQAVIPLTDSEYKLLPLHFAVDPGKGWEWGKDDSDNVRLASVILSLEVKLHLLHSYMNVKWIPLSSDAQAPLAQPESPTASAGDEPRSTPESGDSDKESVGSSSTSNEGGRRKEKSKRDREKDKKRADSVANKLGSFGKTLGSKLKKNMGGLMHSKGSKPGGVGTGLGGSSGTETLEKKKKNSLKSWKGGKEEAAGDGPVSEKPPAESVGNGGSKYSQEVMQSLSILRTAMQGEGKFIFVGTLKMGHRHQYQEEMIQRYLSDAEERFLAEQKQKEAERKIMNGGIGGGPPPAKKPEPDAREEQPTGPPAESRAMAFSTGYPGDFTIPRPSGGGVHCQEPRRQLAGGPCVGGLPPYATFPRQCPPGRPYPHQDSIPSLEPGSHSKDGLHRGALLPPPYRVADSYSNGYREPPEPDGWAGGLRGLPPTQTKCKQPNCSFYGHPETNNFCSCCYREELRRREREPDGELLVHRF
Summary of the method: as §1

PRPF8 = PRPF8 (UniProt Q6P2Q9)
Summary of the method: as §1

PSMD7 = target: T3, PSMD7 (UniProt P51665)
T3 sequence (whole entry): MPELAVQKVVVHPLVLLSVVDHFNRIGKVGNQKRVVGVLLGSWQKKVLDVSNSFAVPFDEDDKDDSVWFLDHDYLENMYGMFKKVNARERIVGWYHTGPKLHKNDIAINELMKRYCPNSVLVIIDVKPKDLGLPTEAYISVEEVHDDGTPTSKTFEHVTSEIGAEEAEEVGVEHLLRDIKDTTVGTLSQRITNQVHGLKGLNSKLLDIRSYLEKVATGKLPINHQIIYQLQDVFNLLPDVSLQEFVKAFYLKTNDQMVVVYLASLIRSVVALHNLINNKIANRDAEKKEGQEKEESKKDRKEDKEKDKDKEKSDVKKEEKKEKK
Summary of the method: as §1

UCHL1 = UCHL1 (UniProt P09936)
Sequence of UCHL1 (P09936 whole entry, looked up): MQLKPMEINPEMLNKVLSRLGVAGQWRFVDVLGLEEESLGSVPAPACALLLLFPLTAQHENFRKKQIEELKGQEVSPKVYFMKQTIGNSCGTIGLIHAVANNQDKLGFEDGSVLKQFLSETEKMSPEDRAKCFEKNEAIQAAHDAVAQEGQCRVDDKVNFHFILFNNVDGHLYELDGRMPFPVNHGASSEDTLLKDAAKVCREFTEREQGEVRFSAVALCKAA
Summary of the method: as §1

UCHL3 = target: T4, UCHL3 (UniProt P15374)
T4 sequence (whole entry): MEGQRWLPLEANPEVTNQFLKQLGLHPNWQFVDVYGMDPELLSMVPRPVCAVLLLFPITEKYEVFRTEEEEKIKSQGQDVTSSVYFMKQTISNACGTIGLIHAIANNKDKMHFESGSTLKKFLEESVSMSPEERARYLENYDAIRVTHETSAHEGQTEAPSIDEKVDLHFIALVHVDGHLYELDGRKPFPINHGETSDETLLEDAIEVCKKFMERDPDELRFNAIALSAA
Summary of the method: as §1

UCHL5 = target: T5, UCHL5 (UniProt Q9Y5K5)
T5 sequence (whole entry): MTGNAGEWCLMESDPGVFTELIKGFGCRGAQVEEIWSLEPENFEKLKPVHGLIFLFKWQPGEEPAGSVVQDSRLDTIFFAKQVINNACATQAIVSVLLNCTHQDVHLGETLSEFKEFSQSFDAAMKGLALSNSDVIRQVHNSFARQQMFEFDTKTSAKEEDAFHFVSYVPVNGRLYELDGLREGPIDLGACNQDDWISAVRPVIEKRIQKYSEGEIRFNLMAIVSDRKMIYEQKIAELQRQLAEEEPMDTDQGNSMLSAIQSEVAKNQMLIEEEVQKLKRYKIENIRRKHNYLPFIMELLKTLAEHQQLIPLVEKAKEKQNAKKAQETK
Summary of the method: as §1

USP10 = USP10 (UniProt Q14694)
Sequence of USP10 (Q14694 whole entry): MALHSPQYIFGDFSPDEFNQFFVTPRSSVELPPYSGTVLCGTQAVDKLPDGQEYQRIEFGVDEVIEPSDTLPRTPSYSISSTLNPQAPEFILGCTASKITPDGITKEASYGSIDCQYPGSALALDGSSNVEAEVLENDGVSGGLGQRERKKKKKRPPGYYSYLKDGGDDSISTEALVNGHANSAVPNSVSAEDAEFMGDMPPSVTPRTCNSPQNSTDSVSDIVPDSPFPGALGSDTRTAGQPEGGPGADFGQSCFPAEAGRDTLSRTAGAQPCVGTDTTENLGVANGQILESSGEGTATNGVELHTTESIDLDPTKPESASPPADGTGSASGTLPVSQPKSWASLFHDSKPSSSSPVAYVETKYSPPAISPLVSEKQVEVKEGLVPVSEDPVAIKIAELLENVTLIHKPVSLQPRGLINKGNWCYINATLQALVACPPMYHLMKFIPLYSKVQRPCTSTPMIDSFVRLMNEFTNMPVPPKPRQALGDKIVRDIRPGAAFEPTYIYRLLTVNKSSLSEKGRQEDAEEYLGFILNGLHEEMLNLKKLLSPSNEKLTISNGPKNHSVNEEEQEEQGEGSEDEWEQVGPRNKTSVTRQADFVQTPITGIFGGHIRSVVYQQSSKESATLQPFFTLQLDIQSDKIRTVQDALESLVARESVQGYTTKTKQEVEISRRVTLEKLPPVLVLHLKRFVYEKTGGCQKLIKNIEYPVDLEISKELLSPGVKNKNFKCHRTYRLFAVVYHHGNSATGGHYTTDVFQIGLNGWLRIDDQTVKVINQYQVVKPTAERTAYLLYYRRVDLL
Summary of the method: as §1

USP15 = target: T6, USP15 (UniProt Q9Y4E8)
T6 sequence (whole entry): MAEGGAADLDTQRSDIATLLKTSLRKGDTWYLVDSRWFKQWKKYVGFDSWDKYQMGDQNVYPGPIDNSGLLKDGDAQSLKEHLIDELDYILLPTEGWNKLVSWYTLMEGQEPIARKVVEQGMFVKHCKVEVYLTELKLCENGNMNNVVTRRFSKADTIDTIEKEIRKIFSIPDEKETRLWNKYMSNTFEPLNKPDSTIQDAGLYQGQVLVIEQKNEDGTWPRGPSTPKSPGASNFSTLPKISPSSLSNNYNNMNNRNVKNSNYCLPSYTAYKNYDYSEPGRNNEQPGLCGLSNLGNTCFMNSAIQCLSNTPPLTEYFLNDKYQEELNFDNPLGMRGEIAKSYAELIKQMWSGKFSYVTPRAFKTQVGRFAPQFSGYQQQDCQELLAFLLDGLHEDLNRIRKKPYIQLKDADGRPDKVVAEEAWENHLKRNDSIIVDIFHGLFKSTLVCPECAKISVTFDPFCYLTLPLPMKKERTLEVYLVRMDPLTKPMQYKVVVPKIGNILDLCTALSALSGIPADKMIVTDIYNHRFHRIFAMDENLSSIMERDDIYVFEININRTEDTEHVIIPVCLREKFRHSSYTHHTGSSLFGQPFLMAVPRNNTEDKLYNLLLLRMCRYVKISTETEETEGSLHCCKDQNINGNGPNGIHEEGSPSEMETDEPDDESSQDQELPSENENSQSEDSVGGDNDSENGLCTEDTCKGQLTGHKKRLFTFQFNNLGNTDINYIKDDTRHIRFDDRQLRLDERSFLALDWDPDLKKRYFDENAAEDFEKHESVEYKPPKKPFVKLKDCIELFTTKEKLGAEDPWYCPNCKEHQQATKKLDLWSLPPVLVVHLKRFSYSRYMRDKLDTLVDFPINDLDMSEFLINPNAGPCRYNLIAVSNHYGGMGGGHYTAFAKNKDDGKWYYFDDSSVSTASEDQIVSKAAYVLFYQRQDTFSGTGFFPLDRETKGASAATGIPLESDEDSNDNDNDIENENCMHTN
Summary of the method: as §1

Measured: log2 ratio of Biotin-Ahx-Ub-VS probe labelling

O=C(CCl)NC1(c2ccc3c(c2)OCCO3)CCCC1
inactive: OTUD6B -0.0936 | OTUD7B -0.638 | PRPF8 -0.154 | PSMD7 -0.208 | UCHL3 -0.106 | UCHL5 -0.537 | USP10 -0.203 | USP15 -0.213
active: UCHL1 -1.32

Reference: the supplement of paper PMC11732987, “Enantioselective OTUD7B fragment discovery through chemoproteomics screening and high-throughput optimisation” (Communications Chemistry, 2025)
